We go through 17 compounds from PubChem BioAssay.

Unmarked numbers belong to inactive results. The rule behind the calls is not given here.

The target of this assay is L-lactate dehydrogenase (Plasmodium falciparum (isolate CDC / Honduras)) (UniProt Q27743). The assay can be described thus: PfLDH activity inhibition – cell lysate, 3D7 strain, counter-screen for P. falciparum growth inhibition project (AID 2304).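 Note: 0% = vehicle and 100% = reference inhibitor.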 As to conditions: P. falciparum 3D7 crude extract, LDH APAD/NBT absorbance; at 2 µM; hits give high values.
Sequence of L-lactate dehydrogenase (Plasmodium falciparum (isolate CDC / Honduras)) (Q27743 whole entry, looked up): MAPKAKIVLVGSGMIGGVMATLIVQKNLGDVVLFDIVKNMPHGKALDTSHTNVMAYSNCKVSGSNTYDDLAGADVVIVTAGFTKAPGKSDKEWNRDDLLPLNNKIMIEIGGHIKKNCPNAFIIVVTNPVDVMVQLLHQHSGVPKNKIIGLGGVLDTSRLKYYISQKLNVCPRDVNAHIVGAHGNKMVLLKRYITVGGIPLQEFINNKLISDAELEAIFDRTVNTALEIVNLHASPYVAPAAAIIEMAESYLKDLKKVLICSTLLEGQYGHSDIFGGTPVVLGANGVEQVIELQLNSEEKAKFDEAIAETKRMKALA
Regarding `CCCOc1cc2c(cc1OCCC)C(C=Cc1ccc(Cl)cc1Cl)=NC(C)C2` (configuration not stated), the inhibition (usually the change of the read-out against control, counted positive when it falls) was -5%.

Turning to `Cc1[nH]c(C)c(-c2ccc(Oc3cccc(C(F)(F)F)c3)cc2)c(=O)c1Br`, the inhibition is 4%. Take `COc1cc(Cc2cnc3nc(N)nc(N)c3c2C)cc(OC)c1OC`: the inhibition is 1%.

For `CCNC(=O)CCc1cccc(Br)c1`, the inhibition was 6%.

As for `NC(N)=NC(=O)Nc1ccc(Cl)c([N+](=O)[O-])c1`, the inhibition was -8%. Take `Cc1ccc2ccncc2c1N`: the inhibition is -6%. Next, `CCOc1cc2ncnc(Nc3ccc(OCc4c(Cl)cccc4Cl)c(OC)c3)c2cc1OCC`: 5%; `CC(=O)Oc1c(Cl)c(C)nc(C)c1-c1ccc(Oc2ccc(OC(F)(F)F)cc2)cc1`: 5%. Regarding `Nc1ccncc1C(=O)NCCCCN1CCN(c2nsc3ccccc23)CC1`, the inhibition was 6%. Turning to `CCCc1cc2c3c(N)nc(N)nc3ccc2n1CC`, the inhibition is -1%. Next, `Cc1[nH]c(C)c(-c2ccc(Oc3ccc(Cl)cc3)cc2)c(=O)c1Cl`: -3%; `COc1ccc(Cc2c(Cl)nc3nc(N)nc(N)c3c2C)cc1`: 6%; `Nc1nc(N)c2c(ccc3c2ccn3Cc2ccc3c(c2)OCO3)n1`: -3%. The result for `Cc1nc2nc(N)nc(N)c2c(C)c1Cc1ccc([N+](=O)[O-])cc1` reads -1%. Next, `C=CCn1ccc2c3c(N)nc(N)nc3ccc21`: -7%; `CCC(=C(CC)c1ccc(O)c(CNC2CCCCC2)c1)c1ccc(O)c(CNC2CCCCC2)c1`: -1%. Consider `Nc1ncc(-c2ccc(S(=O)(=O)Nc3ccc(C(=O)N[C@@H](CCC(=O)O)C(=O)O)cc3)cc2)c(=O)[nH]1`, for which the inhibition is -3%.
